# From PubChem BioAssay (Tox21)
# Several values for one entry are separate records, joined by “and”; a condition that tells them apart may be missing. Identical values can stand only once. A number with no mark means an inactive call. Records with an inconclusive call do not appear. A call without a number means that no potency is given here. Activity calls are given as the source filed them. Unless noted, calls come from the whole dose curve; as a rule, active = well fitted curve in the direction sought with a large enough effect in the repeat runs; inconclusive = weak or mixed curves; inactive = no such curve, though single readings can be large; an effect the other way counts as inactive or inconclusive.
# Tests used:
# [1] = qHTS assay to identify small molecule antagonists of the estrogen related receptor (ERR) signaling pathway from Tox21 library - cell viability counter screen (AID 1224834); note: nearly all actives have a fitted effect of over 30% in size; note: potency is the fitted concentration of half-maximal effect
# Outline: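 Compounds in DMSO were pinned onto ERR cells that had been incubated for 6 h, and the plates were held at 37 C for 17.5 h. CellTiter-Fluor reagent was then added and fluorescence was measured after 30 min.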
# [2] = target: Luciferin 4-monooxygenase (Photinus pyralis) (UniProt P08659); test: qHTS assay to identify small molecule inhibitors of firefly luciferase (AID 1224835); note: nearly all actives have a fitted effect of over 25% in size; note: potency is the fitted concentration of half-maximal effect
# Outline: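 Inhibition of purified Photinus luciferase is measured by luminescence. Substrate levels (D-luciferin, ATP) sit at their KM values. Each compound is tested in a concentration series.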
# [3] = qHTS assay to identify small molecule agonists of the constitutive androstane receptor (CAR) signaling pathway - cell viability counter screen (AID 1224836); note: nearly all actives have a fitted effect of over 45% in size
# Outline: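 Fluorescence from CellTiter-Fluor indicates live cells after 23 h exposure. The human hepatoma line expresses hCAR and a CYP2B6-2.2kb reporter. Incubation medium contains 0.75 uM PK11195 (final).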
# [4] = qHTS assay to identify small molecule antagonists of the constitutive androstane receptor (CAR) signaling pathway - cell viability counter screen (AID 1224837); note: nearly all actives have a fitted effect of over 45% in size
# Outline: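 Cells are seeded, rested 4 hr at 37 C/5% CO2, dosed with compound (15-point series) and 50 nM CITCO, incubated a further 23 hr, and then CellTiter-Fluor reagent is added before fluorescence is read. The line is HepG2 with stable hCAR and CYP2B6-2.2kb.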
# [5] = target: Nuclear receptor subfamily 1 group I member 3 (Homo sapiens) (UniProt Q14994); test: qHTS assay to identify small molecule antagonists of the constitutive androstane receptor (CAR) signaling pathway (AID 1224838);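 note: HepG2 cells stably expressing hCAR with CYP2B6 luciferase reporter stimulated by CITCO; nearly all actives have a fitted effect of over 40% in size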
# Outline: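 Luminescence from a CYP2B6-2.2kb promoter reporter in hCAR-expressing HepG2 cells reflects CAR signaling. Cells received compounds at 15 concentrations and 50 nM CITCO (final), then incubated 24 h at 37 C/5% CO2.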
# [6] = target: Nuclear receptor subfamily 1 group I member 3 (Homo sapiens) (UniProt Q14994); test: qHTS assay to identify small molecule agonists of the constitutive androstane receptor (CAR) signaling pathway (AID 1224839);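 note: HepG2 cells stably carrying human CAR and a CYP2B6 luciferase reporter; nearly all actives have a fitted effect of over 15% in size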
# Outline: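 Stable hCAR/CYP2B6-2.2kb HepG2 line in DMEM with 10% FBS; compounds (15 concentrations) and 0.75 uM PK11195 final, 24 h at 37 C/5% CO2, then ONE-Glo luminescence after 30 min.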
# [7] = qHTS assay to identify small molecule antagonists of the estrogen related receptor signaling pathway with the pleiotropic PPARgamma coactivator (PGC) from Tox21 10K library - cell viability counter screen (AID 1224840; active = well fitted cell-killing curve with a large enough effect in the repeat runs, not every such curve was filed as active; note: nearly all actives have a fitted effect of over 40% in size)
# Outline: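 Cell viability is measured by CellTiter-Fluor fluorescence in PGC/ERR cells that receive compounds after a 6-hour attachment period and are then incubated 17.5 hours at 37 C.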
# [8] = qHTS assay to identify small molecule antagonists of the estrogen related receptor signaling pathway with the pleiotropic PPARgamma coactivator (PGC) from Tox21 10K library (AID 1224841; call rule not given here; note: actives are mostly falling curves and most rising ones were filed inactive; nearly all actives have a fitted effect of over 50% in size)
# Outline: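 Cells stably carrying the PGC/ERR reporter, seeded at 2,000 per well, received pin-transferred compounds 6 h post-plating. Exposure lasted 18 h at 37 C. Signal: One-Glo luminescence.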
# [9] = qHTS assay to identify small molecule agonists of the estrogen related receptor signaling pathway with the pleiotropic PPARgamma coactivator (PGC) from Tox21 10K library (AID 1224842); note: nearly all actives have a fitted effect of over 15% in size
# Outline: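 Luminescence from One-Glo (30 min, room temperature) measured after PGC/ERR cells had 18 h at 37 C with pinned compound (23 nL in DMSO). Cells had been seeded at 2,000 per well and pre-incubated 6 h.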
# [10] = target: Thyrotropin receptor (Homo sapiens) (UniProt P16473); test: qHTS assay to identify small molecule agonists of the thyroid stimulating hormone receptor (TSHR) signaling pathway (AID 1224843; calls by dose curve; note: nearly all actives have a fitted effect of over 45% in size)
# Outline: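 Agonist activity read as cAMP rise via d2/cryptate HTRF competition, 1 h room-temperature detection, in HEK293 cells expressing TSHR. Fifteen-point titrations, each run in triplicate, with a 30 min room-temperature incubation beforehand.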
# [11] = qHTS assay to identify small molecule agonists of the hypoxia (HIF-1) signaling pathway - cell viability counter screen (AID 1224844; calls by dose curve; note: nearly all actives have a fitted effect of over 50% in size)
# Outline: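 Viability counter screen: HRE-bla ME-180 cells plated 5 hrs before compound addition, treated 17 hrs at 37C and 5% CO2, then CellTiter-Glo added after the FRET reporter read; luminescence after 30 min.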
# [12] = qHTS assay to identify small molecule agonists of H2AX (AID 1224845; active = well fitted activation curve with a large enough effect in the signal ratio in the repeat runs, not every such curve was filed as active; the % refers to the signal ratio)
# Outline: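 Phospho-H2AX Ser139 measured by HTRF (ex 320 nm; em 665 and 620 nm) after 24 hr antibody incubation. Compounds, 15 concentrations, 0.76% DMSO, were applied to CHO-K1 cells for 3hr at 37C before lysis.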
# [13] = qHTS assay to identify small molecule agonists of the hypoxia (HIF-1) signaling pathway (AID 1224846; active = well fitted activation curve with a large enough effect in the signal ratio in the repeat runs, not every such curve was filed as active; the % refers to the signal ratio)
# Outline: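 Agonist mode reporter screen. ME-180 cells stably expressing bla under HRE control received test compounds in DMSO for 17 hrs (37C, 5% CO2), and beta-lactamase activity was then detected with the CCF4-AM FRET substrate.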
# [14] = qHTS assay to identify small molecule agonists of H2AX - cell viability counter screen (AID 1224847; calls by dose curve; note: top concentration of the series differs between compounds; nearly all actives have a fitted effect of over 30% in size)
# Outline: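 Viability of CHO-K1 (wild type) cells after 3 hr compound exposure was measured by CellTiter-Glo luminescence.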
# [15] = qHTS assay to identify small molecule antagonists of the estrogen related receptor (ERR) signaling pathway from Tox21 library (AID 1224848); note: nearly all actives have a fitted effect of over 50% in size; note: potency is the fitted concentration of half-maximal effect
# Outline: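 Luciferase luminescence (ONE-Glo, 30 min room temperature) was the read-out. Cells of the NTP-supplied ERR line, 2,000 per well, were given 6 h at 37 C before compound addition in DMSO and 18 h exposure at 37 C.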
# [16] = qHTS assay to identify small molecule agonists of the estrogen related receptor (ERR) signaling pathway from Tox21 library (AID 1224849; calls by dose curve; note: nearly all actives have a fitted effect of over 15% in size); conditions: ERR reporter cell line, ONE-Glo luciferase, 18 h
# Outline: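 Quantitative HTS in agonist format: NTP ERR cell line, compounds transferred in DMSO after 6 h plating, 18 h incubation at 37 C, ONE-Glo luminescence endpoint.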
# [17] = qHTS RealTime-Glo MT Cell Viability Assay in HepG2 cells - 24 hour (AID 1224867); note: nearly all actives have a fitted effect of over 50% in size
# Outline: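 HepG2 suspension premixed with RealTime-Glo reagents is plated at 600 cells per well and left 5 h at 37 C/5% CO2. Compounds in DMSO then go in, and bioluminescence reflecting viable cell number is recorded over 40 h.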
# [18] = qHTS RealTime-Glo MT Cell Viability Assay in HEK293 cells - 32 hour (AID 1224868)
# Outline: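 Reads taken at 0, 8, 16, 24, 32 and 40 h from the same wells. HEK293 cells (600/well) carried RealTime-Glo reagents from seeding, with compound added after a 5 h settle at 37 C.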
# [19] = A CellTox Green Cytotoxicity Assay to monitor cytotoxicity in HEK293 cells - 0 hour (AID 1224869); note: nearly all actives have a fitted effect of over 50% in size
# Outline: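 Dead-cell fluorescence measured kinetically: asymmetric cyanine dye, HEK293, 600 cells/well, 5 h settle, 23 nL cpd/DMSO, 37 C, reads 0–40 h every 8 h.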
# [20] = qHTS assay to identify small molecule agonists of the estrogen related receptor signaling pathway with the pleiotropic PPARgamma coactivator (PGC) (AID 1224823)
# Outline: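 Luminescence from One-Glo reagent (30 min, room temperature) was read after 18 h compound treatment at 37 C of PGC/ERR cells plated 6 h beforehand; compounds delivered in DMSO by pin tool.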
# Thyrotropin receptor (Homo sapiens), sequence (P16473 whole entry, looked up): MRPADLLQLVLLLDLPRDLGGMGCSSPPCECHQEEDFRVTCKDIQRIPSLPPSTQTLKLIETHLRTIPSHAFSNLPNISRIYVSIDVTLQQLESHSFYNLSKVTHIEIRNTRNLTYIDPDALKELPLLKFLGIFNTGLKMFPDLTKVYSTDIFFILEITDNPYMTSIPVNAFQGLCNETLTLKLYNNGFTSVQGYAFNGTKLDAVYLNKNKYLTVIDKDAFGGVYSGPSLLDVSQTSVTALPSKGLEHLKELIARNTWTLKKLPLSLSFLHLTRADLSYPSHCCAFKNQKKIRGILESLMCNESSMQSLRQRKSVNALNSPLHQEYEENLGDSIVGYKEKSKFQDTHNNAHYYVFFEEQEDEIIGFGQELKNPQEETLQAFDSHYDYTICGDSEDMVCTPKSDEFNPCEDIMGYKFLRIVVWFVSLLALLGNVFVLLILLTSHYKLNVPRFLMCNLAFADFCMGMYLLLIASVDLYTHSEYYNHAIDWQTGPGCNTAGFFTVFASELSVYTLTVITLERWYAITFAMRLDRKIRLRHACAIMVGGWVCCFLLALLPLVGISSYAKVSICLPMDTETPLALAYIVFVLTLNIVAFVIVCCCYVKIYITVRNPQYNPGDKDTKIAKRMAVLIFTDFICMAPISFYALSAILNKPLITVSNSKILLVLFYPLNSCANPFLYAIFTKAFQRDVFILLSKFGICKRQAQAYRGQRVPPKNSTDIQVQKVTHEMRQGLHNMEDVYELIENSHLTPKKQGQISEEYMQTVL
# Luciferin 4-monooxygenase (Photinus pyralis), sequence (P08659 whole entry, looked up): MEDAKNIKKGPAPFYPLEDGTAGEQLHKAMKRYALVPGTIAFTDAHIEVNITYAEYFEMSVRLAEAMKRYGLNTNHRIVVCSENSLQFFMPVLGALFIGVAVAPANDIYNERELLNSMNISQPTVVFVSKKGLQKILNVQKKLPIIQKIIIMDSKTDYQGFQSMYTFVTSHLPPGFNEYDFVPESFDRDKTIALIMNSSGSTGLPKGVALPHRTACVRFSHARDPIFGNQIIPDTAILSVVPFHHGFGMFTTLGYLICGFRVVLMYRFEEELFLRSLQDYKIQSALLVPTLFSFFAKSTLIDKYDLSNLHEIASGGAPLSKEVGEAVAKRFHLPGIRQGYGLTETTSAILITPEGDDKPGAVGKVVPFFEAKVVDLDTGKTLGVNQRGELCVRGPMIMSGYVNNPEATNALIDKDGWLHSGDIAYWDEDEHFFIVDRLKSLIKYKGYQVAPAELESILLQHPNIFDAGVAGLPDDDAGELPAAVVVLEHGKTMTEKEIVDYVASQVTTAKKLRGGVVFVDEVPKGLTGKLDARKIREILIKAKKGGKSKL
# Nuclear receptor subfamily 1 group I member 3 (Homo sapiens), sequence (Q14994 whole entry, looked up): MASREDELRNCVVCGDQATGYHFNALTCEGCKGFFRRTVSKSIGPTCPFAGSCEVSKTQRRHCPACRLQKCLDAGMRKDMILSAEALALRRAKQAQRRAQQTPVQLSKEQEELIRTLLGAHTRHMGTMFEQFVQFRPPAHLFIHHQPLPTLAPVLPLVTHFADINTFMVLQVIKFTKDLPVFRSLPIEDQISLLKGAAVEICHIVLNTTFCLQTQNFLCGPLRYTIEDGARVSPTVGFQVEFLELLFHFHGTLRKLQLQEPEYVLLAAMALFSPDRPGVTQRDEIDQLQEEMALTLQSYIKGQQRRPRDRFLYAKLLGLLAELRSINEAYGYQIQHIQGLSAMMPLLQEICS
structure (smiles),measurement,setting,value
O=C1O[C@H](CO)[C@@H](O)[C@H](O)[C@H]1O,Potency,[1],inactive
same,Potency,[2],inactive
same,Potency,[3],inactive
same,Potency,[4],inactive
same,Potency,[5],inactive
same,Potency,[6],inactive
same,Potency,[7],inactive
same,Potency,[8],inactive
same,Potency,[9],inactive
same,Potency,[10],inactive
same,Potency,[11],inactive
same,Potency,[12],inactive
same,outcome,[13],inactive
same,Potency,[14],inactive
same,Potency,[15],inactive
same,"activity change, positive = activation",[16]; at 42.5 µM (top of the series),3.62%
same,"activity change, positive = activation",[16]; at 92.4 µM (top of the series),-0.676%
same,Potency,[17],inactive
same,Potency,[18],inactive
same,Potency,[19],inactive
CCCCNC(N)=O,Potency,[1],inactive
same,Potency,[2],inactive
same,Potency,[3],inactive
same,Potency,[4],inactive
same,Potency,[5],inactive
same,Potency,[6],inactive
same,Potency,[7],inactive
same,Potency,[8],inactive
same,Potency,[9],inactive
same,Potency,[11],inactive
same,Potency,[12],inactive
same,outcome,[13],inactive
same,Potency,[14],inactive
same,Potency,[15],inactive
same,"activity change, positive = activation",[16]; at 92.4 µM (top of the series),7.41% and 4.54%
same,Potency,[17],inactive
same,Potency,[19],inactive
Cc1ccc(C(=O)O)o1,Potency,[1],inactive
same,Potency,[2],inactive
same,Potency,[3],inactive
same,Potency,[4],inactive
same,Potency,[5],inactive
same,Potency,[6],inactive
same,Potency,[7],inactive
same,Potency,[10],inactive
same,Potency,[11],inactive
same,Potency,[12],inactive
same,outcome,[13],inactive
same,Potency,[14],inactive
same,Potency,[17],inactive
same,Potency,[18],inactive
same,Potency,[19],inactive
O=C(O)c1cc(-c2ccccc2)nc2ccccc12,Potency,[20],inactive
same,Potency,[1],inactive
same,Potency,[2],12.8 µM (active) and 13.8 µM (active)
same,Potency,[3],inactive
same,Potency,[4],inactive
same,Potency,[5],inactive
same,Potency,[7],inactive
same,Potency,[8],inactive
same,Potency,[10],inactive
same,Potency,[11],inactive
same,Potency,[12],inactive
same,Potency,[14],inactive
same,Potency,[15],inactive
same,"activity change, positive = activation",[16]; at 92.4 µM (top of the series),1.96% (active)
same,Potency,[17],inactive
same,Potency,[18],inactive
same,Potency,[19],inactive
CS(=O)(=O)Nc1ccc([N+](=O)[O-])cc1Oc1ccccc1,Potency,[20],inactive
same,Potency,[1],30.6 µM (active)
same,Potency,[4],inactive
same,Potency,[5],inactive
same,Potency,[6],inactive
same,Potency,[8],inactive
same,Potency,[9],inactive
same,Potency,[10],inactive
same,Potency,[11],inactive
same,Potency,[12],inactive
same,Potency,[14],inactive
same,Potency,[15],38.6 µM (active)
same,"activity change, positive = activation",[16]; at 42.5 µM (top of the series),-19.6%
same,"activity change, positive = activation",[16]; at 92.4 µM (top of the series),-48.5%
same,Potency,[17],inactive
same,Potency,[18],inactive
same,Potency,[19],inactive
CCCCCCCCCCC=CC1CC(=O)OC1=O (stereo not given),Potency,[1],inactive
same,Potency,[2],63.6 µM (active) and 71 µM (active)
same,Potency,[3],inactive
same,Potency,[4],inactive
same,Potency,[5],inactive
same,Potency,[6],inactive
same,Potency,[7],inactive
same,Potency,[10],inactive
same,Potency,[11],inactive
same,Potency,[12],inactive
same,outcome,[13],inactive
same,Potency,[14],inactive
same,Potency,[17],inactive
same,Potency,[18],inactive
same,Potency,[19],inactive
CCOC(=O)[C@H](CCc1ccccc1)N[C@@H](C)C(=O)N1Cc2ccccc2C[C@H]1C(=O)O,Potency,[1],inactive
same,Potency,[2],inactive
same,Potency,[3],inactive
same,Potency,[4],inactive
same,Potency,[5],inactive
same,Potency,[6],inactive
same,Potency,[7],inactive
same,Potency,[8],inactive
same,Potency,[9],inactive
same,Potency,[11],inactive
same,Potency,[12],inactive
same,outcome,[13],inactive
same,Potency,[14],inactive
same,Potency,[15],inactive
same,"activity change, positive = activation",[16]; at 42.5 µM (top of the series),-3.47%
same,"activity change, positive = activation",[16]; at 92.4 µM (top of the series),-6.49%
same,Potency,[17],inactive
same,Potency,[18],inactive
same,Potency,[19],inactive
